Source: PubChem BioAssay
BAZ2B block: inhibitors of human BAZ2B bromodomain. Q9UIF8. AlphaScreen BAZ2B-H3K14Ac peptide displacement. Potency, µM (series often up to 114 µM), inactives show at the top dose activity change, negative = inhibition, hits mostly inhibitors. 360,000 compounds, 4.4% hits; note: % is set by controls: 0 for no effect and ±100 for the full control effect; nearly all actives have a fitted effect of over 60% in size
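Protein-peptide AlphaScreen: BAZ2B 50 nM, b-H3K14Ac 50 nM, 1x PBS pH 7.4 + 0.01% Tween-20. Preincubation 30 min RT; cpd 30 min RT (top 110 uM); beads 20 min RT, light-protected.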
G9a block: blocks human histone lysine methyltransferase G9a | G9a H3K9 monomethylation, AlphaScreen, 2 h | Potency, µM (top dose mostly 102 µM), for inactives: at the highest dose activity, negative = inhibition, hits mostly inhibitors | 350,000 compounds, 8.8% hits | AID 504332; note: % is set by controls: 0 for no effect and ±100 for the full control effect; nearly all actives have a fitted effect of over 75% in size
Target sequence (Q96KQ7 913-1193 limits assumed): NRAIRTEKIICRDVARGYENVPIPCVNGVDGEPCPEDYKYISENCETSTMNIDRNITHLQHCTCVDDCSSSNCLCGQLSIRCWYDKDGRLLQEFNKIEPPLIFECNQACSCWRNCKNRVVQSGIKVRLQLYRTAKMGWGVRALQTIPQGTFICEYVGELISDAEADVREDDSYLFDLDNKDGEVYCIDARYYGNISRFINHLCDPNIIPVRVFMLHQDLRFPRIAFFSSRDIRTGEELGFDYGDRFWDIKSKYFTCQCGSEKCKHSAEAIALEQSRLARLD
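AlphaScreen read-out: biotin-H3K9 peptide (500 nM) methylation by 20 nM enzyme with 20 uM SAM, 2 h at room temperature after 15 min compound preincubation; anti-monomethyl H3K9 antibody plus donor/acceptor beads, 10 min dark.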
JMJD2A Tudor: blocks the human JMJD2A Tudor domain. O75164. AlphaScreen JMJD2A-Tudor / H3K4me3 peptide binding. Potency, µM (titrated, usually from 114 µM), inactives show at the highest dose activity change, negative = inhibition, hits mostly inhibitors. 390,000 compounds, 4.4% hits; note: % is set by controls: 0 for no effect and ±100 for the full control effect; nearly all actives have a fitted effect of over 50% in size
HP1b chromo inh: inhibitors of HP1-beta chromodomain binding to methylated histone tails; P83916; AlphaScreen HP1-beta / biotin-H3K9me3 peptide binding; Potency, µM (doses to about 114 µM), without a hit: top-dose activity change, negative = inhibition, hits mostly inhibitors; 390,000 compounds, 0.56% hits; AID 540317; note: nearly all actives have a fitted effect of over 70% in size
Target sequence (P83916 whole entry, looked up): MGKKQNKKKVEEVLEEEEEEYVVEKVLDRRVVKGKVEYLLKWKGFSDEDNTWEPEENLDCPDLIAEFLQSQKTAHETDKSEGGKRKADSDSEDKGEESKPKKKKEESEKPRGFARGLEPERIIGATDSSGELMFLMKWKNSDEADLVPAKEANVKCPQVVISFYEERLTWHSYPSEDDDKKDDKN
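HP1-beta protein (50 nM final) preincubated 30 min at room temperature with biotinylated H3(1-18)K9me3 peptide (50 nM) in PBS pH 7.4, 0.01% Tween-20, then compound added for 30 min. AlphaScreen streptavidin donor/nickel chelate acceptor beads (10 ug/mL final), 30 min dark, luminescence read.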
GLS inh: glutaminase GLS (human) inhibition; O94925; GLS enzymatic activity, qHTS titration; Potency, µM (titrated, usually from 45.5 µM), inactives show at the top dose activity change, negative = inhibition, usual class: inhibitors; 410,000 compounds, 0.21% hits; note: % is set by controls: 0 for no effect and ±100 for the full control effect
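hKGA in 45 mM KH2PO4 (pH 8.2), 0.02% Tween-20 with compound, then 1mM L-Glutamine (stock as added) plus glutamate oxidase/HRP/Amplex red coupling mix. Fluorescence read initially and after 30 min at RT; signal change reflects glutamate formation.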
Active calls of the source: *; ? = inconclusive; . = no result given; [ ] = another dose, or the depositor's remark. In the library only some 10% were active in any assay of this set; here they are far more common. Calls come from the whole dose curve; as a rule, active = well fitted curve in the direction sought with a large enough effect; inconclusive = small, poorly fitted or top-dose-only effect, or another doubt; inactive = no such curve, though single readings can be large; an effect the other way counts as inactive or inconclusive. Potency is the fitted concentration of half-maximal effect.

SMILES	BAZ2B block	G9a block	JMJD2A Tudor	HP1b chromo inh	GLS inh
C#CCOCCOCCOCCNc1nc(N2CCN(C(=O)[C@H](Cc3ccc(O)cc3)n3cc([C@@H](N)C(C)CC)nn3)CC2)nc(N2CCN(C(=O)[C@H](Cc3cc4ccccc4[nH]3)n3cc([C@@H](N)C(C)CC)nn3)CC2)n1 (stereo partly specified)	28µM*	-112%[59 µM]	45µM*	-30%	7%
CC(Sc1ccc(S(=O)(=O)N(C)C)cn1)C(=O)NC1CCCC1 (stereo unspecified)	-2%	22%[2.33 µM]	-20%	26%	4%
COc1ccc2[nH]c(=O)c(-c3noc(-c4ccccc4)n3)cc2c1	50µM*	?	?	43%	-22%
Cc1c(Br)c(=O)oc2c(C)c(O)ccc12	11%	21%[59 µM]	-6%[57.1 µM]	62%	1%
Cc1ccc(NC(=O)c2cccc(C(=O)Nc3ccc(C)c(C)c3)n2)cc1C	2%	67%	22µM*	-6%	0%
Cc1ccc(-c2cc(C(=O)Nc3ccccc3C)c3ccccc3n2)o1	-4%	1.8µM*	79µM*	-23%	-26%
CCONC(=O)Nc1ccccc1[N+](=O)[O-]	12%	71µM*	-6%	24%	14%
O=C(NCC(=O)N(CCc1ccccc1)C(C(=O)NC1CCCC1)c1cccnc1)c1ccco1 (stereo unspecified)	4%	?	-4%	9%	2%
Cc1nn(CC(=O)NC2C(=O)N3C(C(=O)O)=C(CSc4nnnn4C)CSC23)cc1Br (stereo unspecified)	?	40µM*	0%	49%	-11%
Cc1nc(C(F)(F)F)ccc1C(=O)N1CCC1(C)C(=O)NS(=O)(=O)c1ccc(C#N)cc1 (stereo unspecified)	.	.	.	.	-15%
Nn1c(SCC(=O)NCCC2=CCCCC2)nnc1-c1cccnc1	4%	45µM*	-25%	19%	5%
COc1ccc(Cl)cc1NC(=O)c1c(C(=O)Nc2cccc(C)c2C)sc2nc(C)cc(=O)n12	-3%	11µM*	-6%	5%	-11%
COc1ccc2nc(C)cc(SCC(=O)N/N=C/c3ccc(O)c(O)c3)c2c1	?	35µM*	-30%	-5%	?
Cc1ccc(CNC(=O)CSc2nc3ccsc3c(=O)n2-c2ccc(C(=O)O)cc2)cc1	-1%	5%[59 µM]	-4%	30%	6%
CC(C)(C)c1ccc(S(=O)(=O)Nc2ccc(C(O)(C(F)(F)F)C(F)(F)F)cc2)cc1	.	.	.	.	1%
Cn1cc(-c2ccc3c(c2)OCO3)c2ccccc21	.	.	.	.	1%
CCOC(=O)C(C)Sc1nc(-c2ccccn2)ncc1OC (stereo unspecified)	3.2µM*	-26%	-17%[11.4 µM]	9%	1%
COC(=O)N1C(=O)[C@](Cc2ccccc2)(c2ccccc2)N1C(=O)OC	-31%	40µM*	-17%	43%	12%
NC(=S)Nc1cccc(-c2n[nH]c(=S)o2)c1	-21%	40µM*	?	12%	25%
Cc1c(C)c2ccc(OCC(=O)NCCCn3ccnc3)c(C)c2oc1=O	79µM*	0%	-14%	50%	-8%
CCc1ccccc1S(=O)(=O)Cc1ccc(C(=O)NCCc2ccc(C)cc2)o1	-2%	3%[59 µM]	20µM*	49%	-3%
O=c1cc(CO)oc(CN2CCN(c3ccccc3F)CC2)c1O	-31%	?	?	20%	22%
CCCCn1c(-c2csc3c2CCC(C)C3)n[nH]c1=S (stereo unspecified)	-7%	24%[59 µM]	-27%	6%	?
COc1ccc(C(NC(=O)/C=C/c2ccco2)c2ccc(OC)cc2)cc1	50µM*	8.9µM*	?	?	-2%
COc1ccccc1N1CCN(C(=O)c2nn(-c3ccc(C)cc3)c(=O)n(C)c2=O)CC1	-19%	-2%[59 µM]	-13%	13%[57 µM]	-6%
SMILES	BAZ2B block	G9a block	JMJD2A Tudor	HP1b chromo inh	GLS inh
Cc1cn(-c2cc(NC(=O)c3ccc(C)c(NC(=O)c4cccc(-c5cn[nH]c(=O)c5)c4)c3)cc(C(F)(F)F)c2)cn1	-38%	14µM*	?	21%	-1%
Cc1ccc(NC(=O)c2nccnc2C(=O)O)cc1C	?	45µM*	-32%	20%	-2%
CC1=C(C(=O)OCc2ccccc2)C(c2ccccc2Cl)NC(=O)N1CCCC(=O)O (stereo unspecified)	-33%	-11%	-1%	31%	3%
CCOCCCN1C(=O)CN(C2CCCCCC2)C(=O)C1c1ccc(OCC)c(OC)c1 (stereo unspecified)	-1%	10%[59 µM]	-8%	18%	-9%
COc1ccc2[nH]cc(CCNc3ncncc3-c3ccccc3C(F)(F)F)c2c1	.	9%[0.501 µM]	.	.	.
CCOC(=O)/C(C#N)=C/c1c(N2CCN(c3ccc(OC)cc3)CC2)nc2c(C)cccn2c1=O	8.9µM*	8.9µM*	?	?	-2%
Cc1ccccc1NC(=O)N(O)C1(C#N)CCCCC1	.	.	-17%	29%	21%
COc1cc(/C=C/C(=O)OCC(=O)N(C)CC(=O)Nc2ccc(F)cc2)ccc1OC(F)F	8%	-8%[59 µM]	-18%	32%	0%
COc1cc(OC)c(OC)cc1/C=N/N(C)c1ccccc1	32µM*	8.9µM*	45µM*	16µM*	22%
COc1ccc(CC(=O)N/N=C(\C)c2cccnc2)cc1	-8%	.	-2%	52%	0%
Cc1ccc(N2C(=O)CC(Sc3cccs3)C2=O)cc1 (stereo unspecified)	3%	35µM*	-5%	47%	1%
CN1CCCN(C(=O)c2cc(-c3ccc(Cl)c(Cl)c3Cl)nc3ccccc23)CC1	?	-46%	-19%	25%	7%
Cc1nn(CCC(=O)Nc2cc(F)ccc2F)c(=O)c2nn(-c3ccccc3)c(C)c12	-19%	-9%[59 µM]	-7%	20%	0%
COc1ccc(CN(CC(=O)NC2CCCC2)C(=O)c2csnn2)cc1	6%	-3%[59 µM]	-1%	-15%	-6%
Cc1ccc(SC2=C(Sc3ccc(C)cc3)C(=O)c3ccccc3C2=O)cc1	3.5µM*	2.8µM*	3.5µM*	3.5µM*	-6%
N#CCC(=O)Nc1ccc(C(=O)N2CCN(c3ccccn3)CC2)cc1	-12%	23%[59 µM]	-11%	-3%	-12%
Cc1cccc(C(=O)NCCC(=O)Nc2nc(C)c(Cc3ccc4c(c3)OCO4)s2)c1	-28%	3%[59 µM]	-5%	17%	1%
O=C(Nc1ccc(-c2nnn(CC(=O)N3CCN(C(=O)c4ccco4)CC3)n2)cc1)c1ccccc1F	-14%	56µM*	.	.	.
CCCN1CCC(=O)N(C(CSc2ccc(Br)cc2)c2ccccc2)CC1 (stereo unspecified)	.	.	-32%	2%	.
CC(=O)c1cc(CN2CCC(N3CCC(C(=O)N4CCCC4)CC3)CC2)cs1	-35%	11µM*	4%[11.4 µM]	32%	-11%
S=c1[nH]nc(-c2ccccc2)n1/N=C/c1ccc(-c2ccccc2Cl)o1	-13%	?	?	-15%	0%
C=CCN1C(=O)C2(NNc3ccccc3O2)c2ccccc21 (stereo unspecified)	?	16µM*	?	-7%	24%
